Measurements reported in PubChem BioAssay AID1159580 (chemical genetic matrix, 2015).
Among all 5,500 compounds or so, about 2,000 (36%) were called active. Inconclusive results (about 18%) are left out. Cut-off read from the data, not from the text of the source: active = normalized growth mostly below about 0.91 (no sharp cut-off); inconclusive = no clear call, values can overlap the other calls; inactive = mostly above about 0.92. This is one part of the list.

Assay: chemical genetic growth profiling, strain panel (AID 1159580);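 note: tested at 20 µM; growth read once vehicle control cultures reached saturation at 30 °C; 1 = growth at the plate median or of vehicle wells; lower values mean less growth of the strain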
Settings: growth OD

Measured: normalized growth

C/C=C1\[C@H]2C=C(C)C[C@]1(N)c1ccc(=O)[nH]c1C2
inactive: S. cerevisiae deletion strains, locus YJR075W, strain HOC1, hits give low values 0.997 | S. cerevisiae deletion strains, locus YKL009W, strain mrt4, hits give low values 1.01 | S. cerevisiae deletion strains, locus YKL068W, hits give low values 1.01 | S. cerevisiae deletion strains, locus YKL085W, strain MDH1 (second series), hits give low values 1 | S. cerevisiae deletion strains, locus YKL085W, strain MDH1, hits give low values 1 | S. cerevisiae deletion strains, locus YKL160W, strain elf1, hits give low values 0.989 | S. cerevisiae deletion strains, locus YKL190W, strain CNB1, hits give low values 1.01 | S. cerevisiae deletion strains, locus YKR001C, strain vps1, hits give low values 1.03 | S. cerevisiae deletion strains, locus YKR026C, strain gcn3, hits give low values 1.02 | S. cerevisiae deletion strains, locus YKR091W, strain srl3, hits give low values 1.02 | S. cerevisiae deletion strains, locus YLL001W, strain dnm1, hits give low values 1.02 | S. cerevisiae deletion strains, locus YLL026W, hits give low values 1.01 | S. cerevisiae deletion strains, locus YLL041C, strain sdh2, hits give low values 1.02 | S. cerevisiae deletion strains, locus YLR027C, strain aat2, hits give low values 1.02 | S. cerevisiae deletion strains, locus YLR039C, strain RIC1, hits give low values 1.05 | S. cerevisiae deletion strains, locus YLR058C, strain SHM2, hits give low values 1.01 | S. cerevisiae deletion strains, locus YLR102C, strain apc9, hits give low values 1.02 | S. cerevisiae deletion strains, locus YLR113W, strain HOG1, hits give low values 1.01 | S. cerevisiae deletion strains, locus YLR221C, strain rsa3, hits give low values 1.01 | S. cerevisiae deletion strains, locus YLR258W, strain gsy2, hits give low values 1.03 | S. cerevisiae deletion strains, locus YLR262C, strain YPT6 (second series), hits give low values 1.01 | S. cerevisiae deletion strains, locus YLR262C, strain YPT6, hits give low values 1.05 | S. cerevisiae deletion strains, locus YLR268W, strain sec22, hits give low values 0.992 | S. cerevisiae deletion strains, locus YLR320W, strain mms22, hits give low values 1.04 | S. cerevisiae deletion strains, locus YLR330W, strain CHS5, hits give low values 1.01 | S. cerevisiae deletion strains, locus YLR342W, strain FKS1 (second series), hits give low values 1.04 | S. cerevisiae deletion strains, locus YLR342W, strain FKS1, hits give low values 1.02 | S. cerevisiae deletion strains, locus YLR357W, strain rsc2, hits give low values 1.06 | S. cerevisiae deletion strains, locus YLR370C, strain arc18, hits give low values 1.02 | S. cerevisiae deletion strains, locus YLR371W, strain rom2, hits give low values 1.01 | S. cerevisiae deletion strains, locus YLR384C, strain iki3, hits give low values 1.02 | S. cerevisiae deletion strains, locus YLR418C, strain cdc73, hits give low values 1.02 | S. cerevisiae deletion strains, locus YML016C, strain PPZ1, hits give low values 1 | S. cerevisiae deletion strains, locus YML032C, strain rad52, hits give low values 1.01 | S. cerevisiae deletion strains, locus YML120C, strain ndi1, hits give low values 1.02 | S. cerevisiae deletion strains, locus YML124C, strain tub3, hits give low values 1.01 | S. cerevisiae deletion strains, locus YMR058W, strain fet3, hits give low values 1.02 | S. cerevisiae deletion strains, locus YMR078C, strain ctf18, hits give low values 1.02 | S. cerevisiae deletion strains, locus YMR125W, strain sto1, hits give low values 1.03 | S. cerevisiae deletion strains, locus YMR129W, hits give low values 1.03 | S. cerevisiae deletion strains, locus YMR205C, strain PFK2, hits give low values 1.07 | S. cerevisiae deletion strains, locus YMR223W, strain ubp8, hits give low values 1.03 | S. cerevisiae deletion strains, locus YMR231W, strain pep5, hits give low values 1.02 | S. cerevisiae deletion strains, locus YMR263W, strain SAP30, hits give low values 1 | S. cerevisiae deletion strains, locus YMR307W, strain GAS1, hits give low values 1.02 | S. cerevisiae deletion strains, locus YNL067W, strain RPL9B, hits give low values 1 | S. cerevisiae deletion strains, locus YNL071W, strain lat1, hits give low values 1.02 | S. cerevisiae deletion strains, locus YNL128W, strain TEP1, hits give low values 1.02 | S. cerevisiae deletion strains, locus YNL153C, strain GIM3, hits give low values 1 | S. cerevisiae deletion strains, locus YNL183C, strain NPR1, hits give low values 0.956 | S. cerevisiae deletion strains, locus YNL209W, strain ssb2, hits give low values 1.02 | S. cerevisiae deletion strains, locus YNL233W, strain BNI4, hits give low values 0.983 | S. cerevisiae deletion strains, locus YNL248C, strain rpa49, hits give low values 1.01 | S. cerevisiae deletion strains, locus YNL250W, strain rad50, hits give low values 1.01 | S. cerevisiae deletion strains, locus YNL271C, strain bni1, hits give low values 1.02 | S. cerevisiae deletion strains, locus YNL298W, strain CLA4, hits give low values 1.02 | S. cerevisiae deletion strains, locus YNL307C, strain MCK1, hits give low values 1.02 | S. cerevisiae deletion strains, locus YNL322C, strain KRE1 (second series), hits give low values 1.01 | S. cerevisiae deletion strains, locus YNL322C, strain KRE1, hits give low values 1.01 | S. cerevisiae deletion strains, locus YNR049C, strain mso1, hits give low values 1.03 | S. cerevisiae deletion strains, locus YNR052C, strain pop2, hits give low values 1.02 | S. cerevisiae deletion strains, locus YOL006C, strain TOP1, hits give low values 1.05 | S. cerevisiae deletion strains, locus YOL012C, strain htz1 0.803 | S. cerevisiae deletion strains, locus YOL147C, strain pex11, hits give low values 1.01 | S. cerevisiae deletion strains, locus YOR001W, strain rrp6, hits give low values 1 | S. cerevisiae deletion strains, locus YOR061W, strain CKA2, hits give low values 1.02 | S. cerevisiae deletion strains, locus YOR069W, strain VPS5, hits give low values 1.01 | S. cerevisiae deletion strains, locus YOR070C, strain gyp1, hits give low values 1.02 | S. cerevisiae deletion strains, locus YOR080W, strain dia2, hits give low values 1.02 | S. cerevisiae deletion strains, locus YOR083W, strain WHI5, hits give low values 0.992 | S. cerevisiae deletion strains, locus YOR106W, strain vam3, hits give low values 1.01 | S. cerevisiae deletion strains, locus YOR136W, strain idh2, hits give low values 1.02 | S. cerevisiae deletion strains, locus YOR144C, strain elg1, hits give low values 1.01 | S. cerevisiae deletion strains, locus YOR184W, strain ser1, hits give low values 1.04 | S. cerevisiae deletion strains, locus YOR231W, strain MKK1, hits give low values 1.01 | S. cerevisiae deletion strains, locus YOR265W, strain rbl2, hits give low values 1.02 | S. cerevisiae deletion strains, locus YOR270C, strain vph1, hits give low values 1.02 | S. cerevisiae deletion strains, locus YOR290C, strain snf2, hits give low values 1.01 | S. cerevisiae deletion strains, locus YOR316C, strain cot1, hits give low values 1.01 | S. cerevisiae deletion strains, locus YPL051W, strain arl3, hits give low values 0.996 | S. cerevisiae deletion strains, locus YPL055C, strain LGE1, hits give low values 1.02 | S. cerevisiae deletion strains, locus YPL078C, strain atp4, hits give low values 0.991 | S. cerevisiae deletion strains, locus YPL106C, strain sse1, hits give low values 1.06 | S. cerevisiae deletion strains, locus YPL240C, strain hsp82, hits give low values 1.03 | S. cerevisiae deletion strains, locus YPL241C, strain CIN2, hits give low values 1.01 | S. cerevisiae deletion strains, locus YPL256C, strain CLN2, hits give low values 0.99 | S. cerevisiae deletion strains, locus YPR119W, strain clb2, hits give low values 1.01 | S. cerevisiae deletion strains, locus YPR141C, strain kar3, hits give low values 1.01 | S. cerevisiae deletion strains, locus YPR163C, strain tif3, hits give low values 1.02 | S. cerevisiae deletion strains, locus YPR167C, strain met16, hits give low values 1.01 | S. cerevisiae deletion strains, strain wtn01, hits give low values 1.01 | S. cerevisiae strains, strain wild type, hits give low values 1.02
